Shown are actives, neighbours in structure and some others; about 3.8% of the full set was active somewhere.
Mdm2 MdmX PPI – inhibitors of human Mdm2-MdmX association, primary screen, cell-based, luminescence, split luciferase, SaOS-2, uHTS. Protein Mdm4 (Homo sapiens) + E3 ubiquitin-protein ligase Mdm2 (Homo sapiens), …. SaOS-2 split-luciferase Mdm2/MdmX complementation. inhibition, % at 8 µM. 3% of 330,000 active;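 active = inhibition of at least 50% at 8 µM in the primary screen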
Target sequence (O15151 whole entry, looked up): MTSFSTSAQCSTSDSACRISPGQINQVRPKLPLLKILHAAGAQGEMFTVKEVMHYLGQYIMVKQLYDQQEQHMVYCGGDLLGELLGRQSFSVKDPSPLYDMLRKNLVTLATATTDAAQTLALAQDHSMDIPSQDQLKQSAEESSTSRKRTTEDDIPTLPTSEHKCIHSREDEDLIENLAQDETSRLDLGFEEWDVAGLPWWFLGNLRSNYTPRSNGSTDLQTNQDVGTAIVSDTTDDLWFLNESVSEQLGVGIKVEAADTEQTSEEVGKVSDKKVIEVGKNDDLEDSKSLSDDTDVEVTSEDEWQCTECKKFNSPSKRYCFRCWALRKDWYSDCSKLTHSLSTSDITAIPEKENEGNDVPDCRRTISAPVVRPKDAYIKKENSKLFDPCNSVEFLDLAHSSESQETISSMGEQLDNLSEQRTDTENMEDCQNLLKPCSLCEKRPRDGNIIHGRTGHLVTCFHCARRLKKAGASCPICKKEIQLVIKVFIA
Target sequence (Q00987 whole entry, looked up): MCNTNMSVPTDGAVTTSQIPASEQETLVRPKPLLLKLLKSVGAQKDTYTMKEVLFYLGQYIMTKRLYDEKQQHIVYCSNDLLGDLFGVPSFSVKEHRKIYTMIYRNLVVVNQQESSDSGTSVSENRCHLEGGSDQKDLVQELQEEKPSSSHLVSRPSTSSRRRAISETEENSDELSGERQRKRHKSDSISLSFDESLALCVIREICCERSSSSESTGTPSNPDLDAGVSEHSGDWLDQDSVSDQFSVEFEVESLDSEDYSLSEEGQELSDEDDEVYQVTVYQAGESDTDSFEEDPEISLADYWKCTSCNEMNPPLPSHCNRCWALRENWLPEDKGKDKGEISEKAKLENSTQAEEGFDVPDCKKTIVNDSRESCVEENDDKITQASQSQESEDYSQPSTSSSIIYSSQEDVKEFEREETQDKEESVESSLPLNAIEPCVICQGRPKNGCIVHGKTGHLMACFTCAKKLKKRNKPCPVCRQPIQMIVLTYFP
697 NFkB inh – inhibitors of PMA/ionomycin-induced NF-kB reporter, 697 cells, primary screen, B-cell NF-kB inhibitor project, cell-based, luminescence, uHTS; 697 B-cell NF-kB luciferase reporter, 16 h; 0.33% of 330,000 active; inhibition, % at 4 µM; in the data active = inhibition above about 35%
Gli-Sufu antag – Gli-Sufu pathway antagonists, primary screen, luciferase luminescence, Sufu-KO-LIGHT cells, uHTS. 0.74% of 340,000 active. Sufu-KO-LIGHT fibroblasts, Gli luciferase reporter luminescence. inhibition, % at 5 µM. AID 588413, 2011;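 active = inhibition above about 55%, limit read from the data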;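 note: 0% = DMSO-treated cells and 100% = wells with medium but no cells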
Shn3 3UTR inh – reduction of Shn3 3'UTR firefly luciferase signal, primary screen, Schnurri-3 inhibitor project, cell-based, Clone20 osteoblasts, set 2 | AID 588674, 2011 | 0.52% of 360,000 active | inhibition, % at 12.5 µM | Clone20 osteoblast Shn3 3'UTR firefly luciferase, 24 h;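 active = mean inhibition of at least 75% with every replicate also reaching 75%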;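 note: 0% = median of neutral control wells and 100% = pilot-screen positive control compound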
Jurkat NFkB inh – inhibitors of induced NF-kB luciferase reporter, primary screen, TCR NF-kB activation inhibitor project, cell-based, luminescence, uHTS. Jurkat, PMA/ionomycin-induced NF-kB luciferase reporter. inhibition, % at 4 µM. 0.53% of 330,000 active; in the data active = inhibition above about 50%
Mdm2-MdmX conf – Mdm2-MdmX complex disruptors, retested hits, confirmation, luminescence, single concentration; 55% of 10,000 active; Mdm2-MdmX binding, luminescent assay; shares compounds with Mdm2 MdmX PPI; inhibition, % at 8 µM; in the data active = inhibition above about 40%
Full FLuc ctr – full-length luciferase signal inhibition, confirmation, counter-screen for Mdm2/MdmX interaction inhibitor project, cell-based, single concentration, SaOS-2; AID 504607, 2011; 77% of 6,200 active; shares compounds with Mdm2 MdmX PPI; SaOS-2 full-length luciferase counterscreen, luminescence; inhibition, % at 8 µM;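 active = mean inhibition at 8 µM reaching about 37%, which flags the compound as non-specific, limit read from the data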;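 note: p53-null SaOS-2 cells with luciferase driven by a doxycycline-inducible promoter; compound on cells about two nights before reading with doxycycline added after day one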
An asterisk follows results filed as active.

Screening Cc1nccn1C(c1ccccc1)c1ccccc1 returned Mdm2 MdmX PPI 1, 697 NFkB inh 1, Gli-Sufu antag 6, Shn3 3UTR inh 23 and Jurkat NFkB inh -10.
CN(c1ccc(OCC(=O)OCC(=O)NCc2ccco2)cc1)S(=O)(=O)c1ccc2ccccc2c1 was read as Mdm2 MdmX PPI 11, 697 NFkB inh -4, Gli-Sufu antag -23, Shn3 3UTR inh 17 and Jurkat NFkB inh -1.
`Cc1ccc(NC(=O)CSc2ncnc3ccccc23)cc1S(=O)(=O)N1CCCCCC1` gave Mdm2 MdmX PPI -25, 697 NFkB inh -43, Gli-Sufu antag 7, Shn3 3UTR inh 6 and Jurkat NFkB inh 11.
Screening CCOC(=O)C1=C(COC(=O)c2cc(S(=O)(=O)N3CCOCC3)ccc2F)NC(=O)NC1C (centres undefined) returned Gli-Sufu antag 3 and Shn3 3UTR inh 8.
CCOC(=O)N/N=C/c1ccc(N(CC)CC)cc1O was read as Mdm2 MdmX PPI 19, 697 NFkB inh -65, Gli-Sufu antag -38, Shn3 3UTR inh -55 and Jurkat NFkB inh 38.
For CCCOc1ccc(C(=O)NCCCn2ccnc2)cc1 the results were Mdm2 MdmX PPI 9, 697 NFkB inh 22, Gli-Sufu antag 1, Shn3 3UTR inh -23 and Jurkat NFkB inh -10.
Screening CCOC(=O)c1c(C)oc2c1c1c(c3ccccc32)OCN(Cc2cccnc2)C1 returned Gli-Sufu antag 22 and Shn3 3UTR inh -120.
O=C1NC(c2cccc(OCc3ccccc3)c2)Nc2ccccc21 (centres undefined) was read as Gli-Sufu antag 47 and Shn3 3UTR inh -14.
`Cc1cnc(C(=O)NNC(=O)c2ccc(Br)cc2)cn1` gave Mdm2 MdmX PPI 61*, 697 NFkB inh -9, Gli-Sufu antag -10, Shn3 3UTR inh 43, Jurkat NFkB inh 11, Mdm2-MdmX conf 35 and Full FLuc ctr 69*.
For CC(C)(C)N1CCC1CN (centres undefined) the results were Mdm2 MdmX PPI 12, 697 NFkB inh 8, Gli-Sufu antag -8, Shn3 3UTR inh -6 and Jurkat NFkB inh 1.
Oc1[nH]c2ccc(Br)cc2c1N=NC(=S)NCC1CCCO1 (centres undefined) was read as Mdm2 MdmX PPI 68*, 697 NFkB inh 23, Gli-Sufu antag 0, Shn3 3UTR inh 18, Jurkat NFkB inh 3, Mdm2-MdmX conf 53* and Full FLuc ctr 48*.
Cn1nnnc1Sc1ncnc2scc(-c3ccccc3Cl)c12 was read as Mdm2 MdmX PPI 68*, 697 NFkB inh -1, Gli-Sufu antag 44, Shn3 3UTR inh -12, Jurkat NFkB inh -14, Mdm2-MdmX conf 59* and Full FLuc ctr 21.
For CCOc1ccc(C(=O)Nc2ccc3nc(N4CCN(CC)CC4)cc(C)c3c2)cc1 the results were Mdm2 MdmX PPI 55*, 697 NFkB inh -16, Gli-Sufu antag 11, Shn3 3UTR inh 1, Jurkat NFkB inh -14, Mdm2-MdmX conf 38 and Full FLuc ctr 60*.
`Brc1ccc2ncnc(Nc3cccc4ccccc34)c2c1` gave Mdm2 MdmX PPI 61*, 697 NFkB inh -5, Gli-Sufu antag 14, Shn3 3UTR inh 15, Jurkat NFkB inh 9, Mdm2-MdmX conf 41* and Full FLuc ctr 53*.
C[C@@H]1CC=C[C@H]2[C@H]1C(=O)N(Cc1ccccc1)[C@H]2c1ccc2ccccc2c1 was read as Mdm2 MdmX PPI 25, 697 NFkB inh -103, Gli-Sufu antag -3, Shn3 3UTR inh -3 and Jurkat NFkB inh 6.
For C=CCNC(=S)Nc1sc2c(c1C(=O)OCC)CCN(C(=O)OCC)C2 the results were Mdm2 MdmX PPI 5, 697 NFkB inh 8, Gli-Sufu antag -1, Shn3 3UTR inh -3 and Jurkat NFkB inh 8.
For COc1cccc(NC(=O)NC2CCCc3ccccc32)c1 (centres undefined) the results were Mdm2 MdmX PPI 13, 697 NFkB inh 11, Gli-Sufu antag 6, Shn3 3UTR inh -51 and Jurkat NFkB inh 5.
For Cc1ccc2cc(CN(CC3CCCO3)C(=S)NCc3ccco3)c(=O)[nH]c2c1C (centres undefined) the results were Mdm2 MdmX PPI 83*, 697 NFkB inh -7, Gli-Sufu antag 10, Shn3 3UTR inh -3, Jurkat NFkB inh -9, Mdm2-MdmX conf 58* and Full FLuc ctr 37*.
For Cc1ccccc1-c1cc(C(=O)Nc2nc3c(s2)CCCC3)c2ccccc2n1 the results were Mdm2 MdmX PPI 62*, 697 NFkB inh -22, Gli-Sufu antag -12, Shn3 3UTR inh 8, Jurkat NFkB inh 14, Mdm2-MdmX conf 48* and Full FLuc ctr 35.
For CN(C)C(=O)c1ccc(NC(=O)c2cc(-c3ccco3)nc3ccccc23)cc1 the results were Mdm2 MdmX PPI 2, 697 NFkB inh 9, Gli-Sufu antag 3, Shn3 3UTR inh 9 and Jurkat NFkB inh 3.
`Cc1nn2c(NCc3ccccn3)cc(C(C)(C)C)nc2c1-c1ccccc1` gave Mdm2 MdmX PPI 62*, 697 NFkB inh -15, Gli-Sufu antag -6, Shn3 3UTR inh 26, Jurkat NFkB inh -19 and Mdm2-MdmX conf 20.
Screening Oc1c(C(Nc2cccc(C(F)(F)F)c2)c2ccncc2)ccc2cccnc12 (centres undefined) returned Mdm2 MdmX PPI 61*, 697 NFkB inh -18, Gli-Sufu antag 2, Shn3 3UTR inh 97*, Jurkat NFkB inh 8, Mdm2-MdmX conf 49* and Full FLuc ctr 21.
For NC(=O)c1nsc(C(=O)N(c2ccccc2F)C(C(=O)NCc2ccc(F)cc2)c2ccc(O)cc2)c1N (centres undefined) the results were Mdm2 MdmX PPI 65*, 697 NFkB inh 35, Gli-Sufu antag 25, Shn3 3UTR inh 33, Jurkat NFkB inh 38, Mdm2-MdmX conf 63* and Full FLuc ctr 81*.
Screening CCN(CC)c1ncnc2ccc(Br)cc12 returned Mdm2 MdmX PPI 58*, 697 NFkB inh -8, Gli-Sufu antag 3, Shn3 3UTR inh 24, Jurkat NFkB inh -6, Mdm2-MdmX conf 52* and Full FLuc ctr 38*.
Cc1cccc(C)c1Nc1nnc(SCC(=O)c2ccc3c(c2)NC(=O)CO3)s1 was read as Mdm2 MdmX PPI -17, 697 NFkB inh -9, Gli-Sufu antag -2, Shn3 3UTR inh -22 and Jurkat NFkB inh 12.
For COCCCn1c(=O)c2ccccc2n(CC(=O)NC2CCCCC2)c1=O the results were Mdm2 MdmX PPI -8, 697 NFkB inh 15, Gli-Sufu antag -7, Shn3 3UTR inh 7 and Jurkat NFkB inh 7.

Compound activity as filed in PubChem BioAssay.
